# The panel holds about 83,000 compounds, 20% with a hit somewhere; the sample as a whole holds those more often.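 48-hour exposure, single concentration, 96-well plates; percent growth endpoint where 0 means no net growth. Active: below 10.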 Unmarked numbers belong to inactive results. Activity calls are given as the source filed them.
# Tests used:
# Test in all cases: NCI-60 one-dose screen, 48 h (100 = growth as untreated, 0 = no growth, -100 = all killed)
# Details in all cases: 10 µM unless noted
# DU-145 prostate = tested on: DU-145 prostate
# K-562 leukemia = tested on: K-562 leukemia
# MALME-3M melanoma = tested on: MALME-3M melanoma
# MDA-MB-231 breast = tested on: MDA-MB-231 breast
# RXF 393 renal = tested on: RXF 393 renal
# SF-268 CNS = tested on: SF-268 CNS
# SF-295 CNS = tested on: SF-295 CNS
# SF-539 CNS = tested on: SF-539 CNS
# UACC-257 melanoma = tested on: UACC-257 melanoma
# M14 melanoma = tested on: M14 melanoma
# HCT-15 colon = tested on: HCT-15 colon
# HT29 colon = tested on: HT29 colon
# SNB-75 CNS = tested on: SNB-75 CNS
# SNB-19 CNS = tested on: SNB-19 CNS
# U251 CNS = tested on: U251 CNS
# PC-3 prostate = tested on: PC-3 prostate
# SK-MEL-5 melanoma = tested on: SK-MEL-5 melanoma
# UACC-62 melanoma = tested on: UACC-62 melanoma
# LOX IMVI melanoma = tested on: LOX IMVI melanoma
# SK-MEL-28 melanoma = tested on: SK-MEL-28 melanoma
SMILES,growth (DU-145 prostate),growth (K-562 leukemia),growth (MALME-3M melanoma),growth (MDA-MB-231 breast),growth (RXF 393 renal),growth (SF-268 CNS),growth (SF-295 CNS),growth (SF-539 CNS),growth (UACC-257 melanoma),growth (M14 melanoma),growth (HCT-15 colon),growth (HT29 colon),growth (SNB-75 CNS),growth (SNB-19 CNS),growth (U251 CNS),growth (PC-3 prostate),growth (SK-MEL-5 melanoma),growth (UACC-62 melanoma),growth (LOX IMVI melanoma),growth (SK-MEL-28 melanoma)
C#C[C@]1(O)CC[C@H]2[C@@H]3CC=C4c5sc(Nc6ccc(C)cn6)nc5CC[C@]4(C)[C@H]3CC[C@@]21C,27.9%,-2.56% (active),-31.4% (active),-1.2% (active),-78.6% (active),-7.73% (active),-70.2% (active),-66.8% (active),-42.8% (active),-48.8% (active),-45.6% (active),1.03% (active),-12.2% (active),-21.2% (active),-1.79% (active),-27.3% (active),-93.1% (active),-24.8% (active),-61.7% (active),-72.4% (active)
CC(Nc1ncnc2ccc(-c3cnc(N)nc3)cc12)c1ccccc1 (stereo not given),25.1%,44.5%,28.9%,25.4%,-2.14% (active),40.9%,29.6%,23.4%,77.2%,48.3%,22.4%,43.1%,31.1%,40%,47%,29.7%,26.4%,28.5%,23.8%,50.2%
Cc1csc(/N=C(N)/N=C(\N)c2cccs2)n1,110%,95.7%,102%,99.5%,106%,103%,113%,99.1%,104%,99.1%,100%,116%,94.3%,103%,97%,92.3%,99.5%,94.7%,104%,117%
Cc1ccc(C(=O)CSc2nc3ccccc3c(=O)n2C)cc1,95.3%,68.8%,107%,80%,101%,94.5%,88.6%,93.4%,93.2%,94.3%,94.5%,111%,75.5%,94.9%,94.6%,88.5%,81.4%,70.3%,93%,101%
CCOP(=O)(OCC)OC[C@]12CC[C@@H](C)[C@H](C)C1C1=CC[C@@H]3[C@@]4(C)CCCNC(C)(C)[C@@H]4CC[C@@]3(C)[C@]1(C)CC2 (stereo not given in full),1.04% (active),-59.7% (active),20%,39%,16.6%,37.4%,18.6%,60.2%,13.4%,-65.7% (active),-8.25% (active),-30.6% (active),66.8%,17%,-59.1% (active),10.9%,-8.29% (active),-12.6% (active),-86.3% (active),-2.47% (active)
CCOP(=O)(OCC)OC[C@]12CCC(C)(C)C[C@H]1C1=CC[C@@H]3[C@@]4(C)CC[C@H](OP(=O)(OCC)OCC)C(C)(C)[C@@H]4CC[C@@]3(C)[C@]1(C)CC2,83.1%,28.9%,62.6%,50.2%,74.9%,73.1%,51.8%,66.9%,55%,51.9%,34.6%,41.4%,58.9%,71.2%,49.1%,19.3%,31.3%,53.9%,37.2%,78.9%
CCCCc1nc2c(N)nc3ccccc3c2n1Cc1ccc(OC)cc1,83.4%,23.2%,87.6%,75.8%,58.4%,81.1%,56.5%,84.2%,72%,67.3%,58.3%,32.9%,66.2%,76%,67.9%,43.5%,47.3%,68.2%,75%,90.2%
CS(=O)(=O)c1nccc(-c2c(-c3cccc(OCc4ccc(Cl)c(C(F)(F)F)c4)c3)nc3sccn23)n1,-25% (active),14.2%,88.3%,84.4%,78%,104%,95%,93.3%,66.9%,72.9%,-30.7% (active),95.8%,108%,58.6%,98.3%,86.5%,97.2%,87.5%,-75.9% (active),50.5%
CN(C)CCNc1ccc2ncc(C#Cc3cncc(C(=O)Nc4ccc(CN5CCN(C)CC5)c(C(F)(F)F)c4)c3)n2n1,18.9%,2.29% (active),17.4%,-18.2% (active),-75.1% (active),-50.9% (active),45.2%,-71.8% (active),74.9%,54.1%,34.7%,-13% (active),-93.4% (active),1.59% (active),23.8%,2.27% (active),74.6%,60.2%,-88.6% (active),75%
COc1ccccc1Cn1cc(C#N)c(N)c1C(=O)c1ccc(Br)cc1,104%,83.2%,96%,88.7%,92.1%,96.2%,93%,99.8%,100%,98.5%,86.6%,107%,81.1%,84.9%,102%,96.8%,96.7%,69.7%,94.6%,100%
O=C(Nc1cccc(Cl)c1)Nc1nc2cc([N+](=O)[O-])ccc2o1,52.7%,37.8%,29.7%,61.4%,67.4%,37.3%,51%,59.4%,54.6%,39.5%,29.4%,71.6%,72.9%,31.3%,23.3%,29.8%,15.7%,29.1%,40.4%,36.2%
CC(Nc1c(C#N)cnc2ccc(-c3cncc(-c4n[nH]c(=O)o4)c3)cc12)c1ccccc1 (stereo not given),8.39% (active),28.5%,-8.08% (active),17.2%,-24% (active),12.2%,-7.24% (active),-12.8% (active),34.2%,18.7%,10.4%,20.2%,7.1% (active),11.1%,17.6%,18.9%,-84.8% (active),-37% (active),-8.49% (active),11.2%
NS(=O)(=O)c1ccc(CCn2c(-c3ccc(C(=O)O)cc3)nc(-c3ccccc3)c2-c2ccccc2)cc1,102%,96.8%,97.9%,92.6%,104%,93.8%,101%,99.1%,105%,105%,94.5%,106%,86.1%,102%,110%,93.5%,99.1%,94.2%,102%,102%
Cc1ccc2c(n1)C(=O)C(Cl)=C(Nc1cccc(C(F)(F)F)c1)C2=O,98.7%,3.08% (active),-5.42% (active),54.7%,-1.18% (active),100%,110%,106%,-4.17% (active),80.4%,-61.1% (active),105%,109%,101%,95.7%,69.6%,96.9%,97.6%,-61.8% (active),78.5%
CN1CCN(CCNc2nc(-c3cccc(NS(=O)(=O)c4cccc5c(N(C)C)cccc45)c3)cs2)CC1,81.8%,10.6%,44%,64.8%,61.6%,82.7%,42.6%,68.1%,53.9%,62.9%,18.5%,71.6%,73.8%,75.5%,65.9%,65.5%,12.2%,65.7%,38.1%,40.2%
